Assay outcomes: PubChem, National Center for Advancing Translational Sciences (NCATS)
HT1080 IDH1KD tx: toxicity to HT-1080 IDH1 knockdown cells (counter line). Potency, µM (doses to about 46.1 µM), usual class: cytotoxic. 360,000 compounds, 2% hits. HT-1080 IDH1 knockdown viability, ATP luminescence, 48 h. AID 686971
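Cytotoxicity counter-line: IDH1KD HT-1080, 48 h, CellTiter-Glo. Curves classed by r2, magnitude and activity.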
TDP1 cell CPT: growth inhibition of DT40 Tdp1-/-;hTDP1 cells with camptothecin (screen for TDP1 inhibitors) | chicken DT40 Tdp1-/-;hTDP1 cells + 20 nM CPT, ATP luminescence, 48 h | Potency, µM (doses to about 46.2 µM), most hits filed as inhibitors | 420,000 compounds, 12% hits | AID 686979; note: nearly all actives have a fitted effect of over 55% in size
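Cell growth measured by CellTiter-Glo luminescence after a minimum 48 h, 37 C compound exposure with 20 nM CPT in Tdp1-knockout DT40 cells stably expressing hTDP1, seeded 400/well; qHTS titration format.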
DT40 TDP1 no CPT: qHTS for Inhibitors of human tyrosyl-DNA phosphodiesterase 1 (TDP1): qHTS in cells in absence of CPT | Potency, µM (titrated, usually from 46.2 µM), most hits filed as inhibitors | 420,000 compounds, 15% hits | DT40 Tdp1-/- hTDP1 cells, no CPT, ATP luminescence, 48 h | AID 686978, 2013; note: nearly all actives have a fitted effect of over 55% in size
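Growth of hTDP1-complemented DT40 Tdp1-knockout cells is measured by ATP luminescence after at least 48 hr compound exposure at 37 °C, with DMSO substituting for the 20 nM CPT used in the parallel screen.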
IL-1B inflam inh: blocks inflammasome-driven IL-1 beta release; THP-1 LPS/ATP IL-1B secretion, AlphaLISA, 16 h; hits give low values; activity change, % at 57.5 µM; 360,000 compounds, 4.7% hits; AID 743279; in the data active = activity change below about -50%; inconclusive = mostly about -30% to -49%
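Secreted IL-1B measured by AlphaLISA bead assay after 16 h compound exposure of THP-1 cells; compounds (final up to 57.5 uM) added 1 h before LPS (250 ng/mL) and ATP (1.25 mM) stimulation; lower signal means less secretion.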
HT1080-NT tox: kills 2HG-producing HT-1080-NT fibrosarcoma cells | HT-1080-NT fibrosarcoma viability, CellTiter-Glo ATP luminescence, 48 h | Potency, µM (titrated, usually from 46.1 µM), usual class: cytotoxic | 360,000 compounds, 1.6% hits | AID 686970;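 note: NT is the 2HG producing partner of a matched IDH1 knockdown line; nearly all actives have a fitted effect of over 55% in size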
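HT-1080-NT; 750 cells/well; 5% FBS RPMI; 48 h compound, 37 degrees C; CellTiter-Glo luminescence; curve fitting and curve-class assignment.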
Numbers stand for hits; n = inactive; u = inconclusive; x = not tested or not shown; [ ] = another dose, or the depositor's remark. Only some compounds are listed: those with a hit (about 19% of all), similar ones and a draw of the others. Unless noted, calls come from the whole dose curve; as a rule, active = well fitted curve in the direction sought with a large enough effect; inconclusive = small, poorly fitted or top-dose-only effect, or another doubt; inactive = no such curve, though single readings can be large; an effect the other way counts as inactive or inconclusive.

SMILES	HT1080 IDH1KD tx	TDP1 cell CPT	DT40 TDP1 no CPT	IL-1B inflam inh	HT1080-NT tox
CCN(CC)CCN(Cc1cc2cc3c(cc2[nH]c1=O)OCCO3)C(=O)NC1CCCCC1	n	u	u	n	n
Cn1nc(C(=O)N2CCN(c3ccccc3)CC2)c2c1-c1ccccc1S(=O)(=O)C2	n	u	u	u	n
Cc1csc(NC(=O)CSCC(=O)O)c1-c1nc2ccccc2s1	n	n	n	n	n
CCOc1ccc(C(=O)Nc2cc(-c3ccccc3)no2)cc1	x	n	n	x	x
CCN(CC)S(=O)(=O)c1ccc(/C=C/C(=O)O)cc1	n	n	n	n	n
CCOC(=O)c1cc(-c2ccccc2)n(CC(=O)NC(C)c2ccccc2)c1C (stereo not given)	x	18µM	9.2µM	x	x
O=C(NCc1ccc(F)cc1)c1cnc(Cl)c(Cl)c1	n	u	u	-78.6	n
O=C(Nc1cccc(F)c1)C1CCCN1S(=O)(=O)c1cccc2cccnc12 (stereo not given)	n	18µM	u	n	n
O=C(NC1=NCCS1)c1cccc2ccccc12	n	n	n	n	n
Cc1ccc(-c2nc(SC(C)C(=O)c3c(N)n(C)c(=O)n(C)c3=O)n[nH]2)cc1 (stereo not given)	n	u	23.1µM	n	n
CN(C)c1ccc(/C=C/c2ccnc3ccccc23)cc1C=O	x	15.8µM	10µM	x	x
COc1ccc(NC(=O)Cn2c(=O)n(Cc3ccc4c(c3)OCO4)c(=O)c3ccc(C(=O)NC4CCCCC4)cc32)cc1	x	8.2µM	7.3µM	x	x
C[C@H](NC(=O)/C(C#N)=C/c1ccc(O)c(O)c1)c1ccccc1	x	19µM	19µM	x	x
Cn1c(=O)[nH]c(=O)c2c1nc(N1CCOCC1)n2CCSc1nc2ccccc2[nH]1	n	n	n	n	n
COc1ccc(C(=O)c2sc(Nc3ccccc3)nc2N)cc1	n	u	u	-76.9	n
CC(C)C(NC(=O)c1ccc(F)cc1)C(=O)NCC1CCCO1 (stereo not given)	n	n	n	n	n
CN1CCN(c2ccc(C(=O)c3ccc(Br)cc3)cc2[N+](=O)[O-])CC1	u	u	14.6µM	-219.6	n
CCOc1cccc2sc(=NC(=O)CCS(=O)(=O)c3ccccc3)n(CC)c12	n	u	12µM	n	n
O=C(c1cc(COc2ccc(F)cc2Cl)on1)N1CCN(C2CCCCC2)C(=O)C1	n	10µM	7.3µM	n	n
Cc1cccc(NC(=O)c2cnn(-c3ccccc3)c2-n2cccc2)c1C	x	16.4µM	u	x	x
O=C1c2ccccc2-c2c1c1ccccc1c(=O)n2-c1ccccc1	n	11.6µM	11.6µM	n	n
CN(C)N1C(N)=C(C#N)C(c2cccc3ccccc23)C2=C1CC(c1ccccc1)CC2=O (stereo not given)	u	8.2µM	7.31µM	n	u
CN1CCN(S(=O)(=O)c2ccc([N+](=O)[O-])cc2)CC1	n	n	n	n	n
COc1ccc(C2CC(c3cccs3)=NN2S(=O)(=O)c2ccc(C)cc2)cc1 (stereo not given)	n	23µM	23µM	n	n
Cc1ccccc1OCC(=O)Nc1ccccc1N1CCCCC1	u	u	21µM	n	n
SMILES	HT1080 IDH1KD tx	TDP1 cell CPT	DT40 TDP1 no CPT	IL-1B inflam inh	HT1080-NT tox
Cc1ccc(C)c(CSC2=NCCN2S(=O)(=O)c2ccccc2)c1	n	18µM	16µM	n	n
CCOC(=O)C1CCN(C(=O)c2oc3ccc(S(=O)(=O)N4CC(C)CC(C)C4)cc3c2C)CC1 (stereo not given)	n	18.4µM	16.4µM	n	n
CC1CN(C(NC(=O)C(C)(C)C)C(Cl)(Cl)Cl)CC(C)O1 (stereo not given)	n	n	n	n	n
CCOC(=O)C1(Cc2ccccc2C(F)(F)F)CCN(CC2CC2)CC1	n	u	u	u	n
COc1ccc(C(=O)NCC(c2ccco2)N2CCc3ccccc32)cc1 (stereo not given)	5.8µM	3.7µM	2.6µM	n	4.1µM
CCOC(=O)NCCc1c(C)nc2c(c(C)nn2C(C)(C)C)c1C	u	u	u	n	n
COc1ccccc1NC(=S)NCCc1c[nH]c2ccccc12	n	14.6µM	18.4µM	n	n
CCn1c(SCC(=O)c2c(N)n(C3CC3)c(=O)[nH]c2=O)nc2cc(S(N)(=O)=O)ccc21	n	n	n	n	n
CCOC(=O)CN1C(=O)C(=O)N(Cc2ccccc2F)C1=O	n	n	n	n	n
COCCCNCCCCOc1ccc(OCc2ccccc2)cc1	u	u	23µM	n	u
CCc1ccc(N(CC(=O)NC(C)(C)CC)C(=O)CCC(=O)Nc2nccs2)cc1	n	n	n	n	n
CCOc1ccc(C(C)NC(=O)C2CCN(S(=O)(=O)c3ccc(OC)cc3)CC2)cc1OCC (stereo not given)	n	n	n	n	n
CCCCOc1ccc2ccccc2c1C=O	n	n	n	n	n
CCOC(=O)C1=C(CSc2nc(-c3ccccc3)ccc2C#N)OC(N)=C(C#N)C1c1ccc(OC)cc1 (stereo not given)	n	8.2µM	9.2µM	n	n
N#CCCN(C(=O)CN1CCN(S(=O)(=O)c2ccc3c(c2)OCCO3)CC1)c1ccc(F)cc1	n	n	n	n	n
CC(=O)N/C(=C\c1ccccc1)C(=O)OCC(=O)NC(C)C12CC3CC(CC(C3)C1)C2 (stereo not given)	n	15µM	21µM	u	n
CC1CCCN(S(=O)(=O)c2ccc(C(=O)NC(C)c3ccccc3)cc2)C1 (stereo not given)	n	u	n	n	n
COc1ccccc1Cc1c(-c2ccc(C#N)cc2)nc2ccc(C)cn12	u	u	18µM	u	u
Cc1ccc(-c2cc(C(=O)NCc3cnn(C)c3C)c3cc(Br)ccc3n2)cc1	u	u	u	n	u
O=C1CN(S(=O)(=O)c2ccc([N+](=O)[O-])cc2)CC(=O)N1	n	n	n	n	n
Cc1ccc(NC(=S)NNC(=O)Nc2ccccc2)cc1	n	u	u	n	n
Cn1c(=O)n(CC(=O)OCc2ccccc2)c(=O)c2c1nc1n2CCCN1C1CCCCC1	n	u	23µM	n	n
COc1ccc(S(=O)(=O)Nc2ccc3oc(C)c(C(=O)O)c3c2)cc1	n	n	n	n	n
Cc1ccc(NS(=O)(=O)c2ccc3c(c2)C(C(C)C)C(=O)N3)cc1C (stereo not given)	x	u	29µM	x	x
COc1ccc(-c2nc(C(N)=O)c3[nH]c(=O)n(-c4ccccc4OC)c3n2)c(OC)c1	u	u	16µM	n	n
O=[N+]([O-])c1ccc2c(c1)C(=Nc1ccccc1)c1ccccc1-2	n	n	n	n	n
